Assay outcomes from PubChem.
LMP1 NFkB inh: inhibitors of Epstein-Barr LMP1-induced NF-kappaB reporter; LMP1-induced NF-kappaB luciferase reporter cells, luminescence; inhibition, % at 12.5 µM; hit rate 0.69% among 350,000; in the data active = inhibition above about 41%
Shn3 3UTR inh: Schnurri-3 reporter inhibition in Clone20 osteoblasts. Clone20 osteoblast Shn3 3'UTR firefly luciferase, 24 h. hit rate 0.52% among 360,000. AID 588674. inhibition, % at 12.5 µM;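 active = mean inhibition of at least 75% with every replicate also reaching 75%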
Peg3 prom inh: Peg3 promoter activity inhibition. hit rate 1.7% among 360,000. inhibition, % at 20 µM. HeLa PEG-Prom luciferase reporter, luminescence, overnight;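 active = inhibition of at least 50% at 20 µM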
TROY NFkB inh: inhibitors of TROY-dependent NF-kB signaling | Q293 LMP1-TROYcd NF-kB luciferase reporter, 4 h | inhibition, % at 10 µM | AID 1347056 | hit rate 0.98% among 360,000;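 active = compounds whose plate-normalised and pattern-corrected inhibition of the luciferase reporter signal at the single screening dose is 50% or more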
TRPM1 prom inh: MITF TRPM1 promoter inhibition in SK-MEL-5 cells. hit rate 0.83% among 330,000. SK-MEL-5 TRPM1 promoter luciferase, 24 h. inhibition, % at 12.5 µM. AID 488899;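 active = mean inhibition across replicates of 60% or more, whatever share of single replicates reaches that level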
TWEAK Fn14 block: blocks TWEAK-Fn14 interaction in a reporter cell assay. inhibition, % at 10 µM. TWEAK-stimulated Fn14 reporter cells, luciferase luminescence, 8 h. hit rate 2% among 360,000; in the data active = inhibition above about 50%
Numbers stand for hits; – = inactive; · = no result shown. Rows were chosen to be rich in hits. Some 4.1% of all compounds tested hit in one or more screens of this group.

SMILES	LMP1 NFkB inh	Shn3 3UTR inh	Peg3 prom inh	TROY NFkB inh	TRPM1 prom inh	TWEAK Fn14 block
Cc1cc(NC(=S)N(CCN2CCCCC2)Cc2ccco2)ccc1Cl	–	–	–	–	–	–
O=C(Nc1ccn(-c2ccccc2)n1)c1ccc(S(=O)(=O)N2CCCCCC2)cc1	–	–	–	–	–	–
O=C(COC(=O)c1ccccc1NC(=O)c1ccco1)NCCC1=CCCCC1	–	–	–	–	–	–
CCOC(=O)Nc1cc(N)ncn1	–	–	–	–	–	–
CC(C)c1cccc(-c2ccc3c(c2)S(=O)(=O)c2cccc(C(=O)NCc4ccccc4Cl)c2C3=O)c1	–	–	51.1	–	81.7	–
CC1O[C@@H](O[C@H](C)CC[C@@H](C)O[C@H]2OC(C)[C@@H](O)C[C@H]2O)C(O)C[C@H]1O (some centres undefined)	–	–	–	–	–	–
Cc1ccc(NC(=S)N(CCCN2CCCC2)Cc2cccn2Cc2ccc(Cl)cc2)cc1C	–	–	102	–	–	–
Cc1cc(C(=O)CSc2nnc(-c3ccc4c(c3)OCO4)o2)c(C)n1-c1ccc(F)cc1	–	–	–	–	–	65
O=c1ccc(Cl)nn1-c1ccccc1	–	–	–	–	–	–
O=C(OCc1nc2ccc(Cl)cc2n1CCO)c1ccc(O)cc1	–	–	–	77	–	67
COc1cc(OC)nc(C(NC(=O)C2CCN(Cc3ccc(N(C)C)cc3)CC2)c2ccc(F)cc2)n1 (centres undefined)	·	–	–	–	·	–
COc1ccc(/C=C2/C(=O)C(C)(C(C)C)CCC2C)cc1 (centres undefined)	–	–	–	–	–	–
CC(NC(=O)OC(C)(C)C)C(=O)Oc1cc2oc(=O)cc(-c3ccccc3)c2cc1Cl (centres undefined)	–	–	–	–	–	71.3
Cc1cccc(CSc2nnc(CCCCCNC(=O)OC(C)(C)C)o2)c1	–	–	–	72.0	–	–
O=C(Cn1c(COc2ccccc2)nc2ccccc21)Nc1cc(Cl)ccc1Cl	–	–	54	–	–	–
COc1ccc2c(c1)c([C@@H]1[C@H](C)[C@H]3CCCC[C@H]3CN1S(=O)(=O)c1ccc(C)cc1)cn2C	–	–	–	–	–	84
COCCNC(=O)CN(C(=O)CCC(=O)Nc1ccccn1)c1ccc(F)c(Cl)c1	87	–	–	–	–	–
Cn1nc(C(F)(F)F)cc1Oc1ncc(C(F)(F)F)cc1Cl	–	–	–	–	–	–
O=C(CNC(=O)c1cccs1)c1ccc(Cl)cc1	–	–	–	–	–	–
COc1cc(C2C(C#N)=C(N)Oc3cc4c(cc32)OCO4)cc(OC)c1OC (centres undefined)	–	–	–	–	77	–
CCc1ccc(/C=C2/SC(=S)N(CCCC(=O)Nc3ccccc3C(=O)O)C2=O)cc1	–	–	–	74.7	–	–
COc1cccc(NC(=O)COc2ccc(Br)c(C)c2)c1	–	–	–	–	–	–
COc1cccc(C2SCC(=O)N2c2ccc(Br)cc2)c1OC (centres undefined)	–	–	–	–	–	–
CCOc1ccc2nc(N(CCCN(C)C)C(=O)c3ccc(S(=O)(=O)N4CCCC4)cc3)sc2c1	–	–	–	–	–	–
CCOC(=O)c1c(NC(=O)c2ccccc2N(C)S(=O)(=O)c2ccccc2)sc2c1CCCC2	–	–	–	–	–	–
SMILES	LMP1 NFkB inh	Shn3 3UTR inh	Peg3 prom inh	TROY NFkB inh	TRPM1 prom inh	TWEAK Fn14 block
CC(=O)NC(c1ccccc1)c1nc(-c2cncnc2)cs1 (centres undefined)	·	–	–	–	·	–
Cc1noc(C)c1S(=O)(=O)NC(=O)C1(C)CCN1C(=O)CC(c1ccccc1)c1ccccc1 (centres undefined)	·	–	–	–	·	–
N=c1oc2ccccc2cc1C(=O)Nc1ccc(F)cc1	–	–	–	–	–	62
CC(=O)NCCC(=O)N(C)CC1CCN(CCc2cccc(C(F)(F)F)c2)CC1	–	–	–	–	–	–
Cc1noc(C)c1COC(=O)c1cnc(Cl)c(Cl)c1	–	–	–	–	–	–
COC(=O)[C@]12CCCCC=C1N(CCC1=CCCCC1)C(=O)[C@H](CC(=O)NCc1cccc(C(F)(F)F)c1)C2	·	·	·	–	·	–
Cc1nc2ccc(NC(=O)c3ccc(S(=O)(=O)N4CCOCC4)cc3)cc2s1	–	–	–	–	–	–
Oc1c(Cl)cc(Cl)cc1CNc1nccs1	–	–	–	–	–	–
Cc1ccc(CSc2nnc(CCCCCNC(=O)OC(C)(C)C)o2)cc1	–	–	–	–	–	–
COc1cccc2c(N/N=C/c3ccc(O)c(O)c3)cc(C)nc12	–	–	–	–	–	–
O=C(CC(Nc1ccccc1Cl)C(=O)O)c1ccccc1 (centres undefined)	–	–	–	65	–	61
COc1ccc(NC(=O)CSc2nc3nc(-c4cccs4)cc(C(F)(F)F)c3c(=O)[nH]2)c(OC)c1	–	–	–	–	–	–
CC(C)COc1ccc2[nH]c3c(c2c1)CCCC3=O	–	–	–	–	–	–
Cn1c(=O)c2ncn(CC(=O)Nc3cccc(-c4nc5ccccc5s4)c3)c2n(C)c1=O	–	–	–	–	–	67
NS(=O)(=O)c1ccc(CNC(=O)c2scc3c2CCCC3)cc1	–	–	–	–	–	–
CN(C)CCNC(=O)/C(=N\O)c1ccccn1	–	–	–	–	–	–
Cc1ccc(C2=C/C(=C/c3cccs3)C(=O)O2)cc1	–	–	–	–	–	53
O=C1CCNc2c(Cl)cc(Cl)cc21	–	–	–	–	–	–
COc1ccc(NC(=O)Cn2nnc(-c3ccccc3NS(=O)(=O)c3ccccc3)n2)cc1	–	87	–	–	–	54
CC(C)(C)OC(=O)NCCCC[C@H](NC(=O)c1[nH]cnc1C(=O)Nc1ccc(Cl)cc1)C(=O)OC(C)(C)C	–	–	63.2	–	–	–
Nc1cccc2c1C(=O)N(CCOc1ccccc1F)C2=O	–	–	–	–	–	59
COCCCN(C(=O)C(C)Oc1ccc(Br)cc1)c1c(N)n(Cc2ccccc2)c(=O)[nH]c1=O (centres undefined)	–	–	–	–	–	–
CC(O)(c1ccncc1)c1nc(-c2cccc(C(F)(F)F)c2)cs1 (centres undefined)	·	85	–	–	·	–
CCOC(=O)N1CCN(c2ccc(F)cc2[N+](=O)[O-])CC1	–	–	–	–	–	–
Cc1cc(C(=O)Cn2nnc3ccccc3c2=O)c(C)n1-c1ccccc1F	–	–	–	82	–	73
SMILES	LMP1 NFkB inh	Shn3 3UTR inh	Peg3 prom inh	TROY NFkB inh	TRPM1 prom inh	TWEAK Fn14 block
O=C(/C=C/Nc1ccc(OC(F)(F)F)cc1)C(F)(F)F	–	–	–	–	–	–
CCCN(CCC)c1ncnc2nc[nH]c12	48	–	–	50	·	63
O=C(Nc1cccc(S(=O)(=O)Nc2ccc(Cl)cc2)c1)c1cc2c(s1)CCCC2	–	–	–	–	–	84
O=C(NCCCl)Nc1ncn[nH]1	–	–	100	–	–	–
CC(=O)Nc1ccc(NC(=O)CSc2ccc3nnc(CCNS(=O)(=O)c4ccc(C)cc4)n3n2)cc1	–	–	–	–	–	–
O=C(Nc1ccc(N2CCCCC2)cc1)c1ccccn1	75	–	91	87	82	100
